Screening data from PubChem BioAssay.
Sfp inh: qHTS Assay for Inhibitors of Bacillus subtilis Sfp phosphopantetheinyl transferase (PPTase). Biochemical Sfp PPTase activity, qHTS. 4'-phosphopantetheinyl transferase ffp (Bacillus subtilis), Q9F4F7. actives 3.5% (n = 310,000). Potency, µM, most hits filed as inhibitors;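 also: the enzyme is Sfp with the accession as filed and its product quenches rhodamine fluorescence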
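Fluorescence-quenching assay with 15 nM Sfp, 5 uM rhodamine-CoA and 12.5 uM BHQ-2-labelled ybbR peptide in pH 7.6 Hepes/MgCl2 buffer. Enzyme was pre-incubated with compound for 15 min at room temperature. Rate was taken from the 30-min fluorescence change (525/598 nm).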
VDR inh: Inhibitors of the vitamin D receptor (VDR): qHTS; Vitamin D3 receptor (Homo sapiens), P11473; VDR-SRC2-3 peptide fluorescence polarization, 2 h; Potency, µM, hits mostly inhibitors; actives 0.93% (n = 400,000)
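Fluorescence polarization assay of small-molecule disruption of VDR binding to coregulator peptide SRC2-3. Compounds and controls pin-transferred, then read after 2 h incubation at ambient room temperature.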
12-LOX inh: Primary qHTS assay for inhibitors of human arachidonate 12S-lipoxygenase (ALOX12): Round 2. Polyunsaturated fatty acid lipoxygenase ALOX12 (Homo sapiens), P18054. purified 12hLO, xylenol orange hydroperoxide absorbance. Potency, µM (series often up to 108 µM), hits mostly inhibitors. actives 1.1% (n = 580,000). AID 1671190, 2021
Target sequence (P18054 whole entry, looked up): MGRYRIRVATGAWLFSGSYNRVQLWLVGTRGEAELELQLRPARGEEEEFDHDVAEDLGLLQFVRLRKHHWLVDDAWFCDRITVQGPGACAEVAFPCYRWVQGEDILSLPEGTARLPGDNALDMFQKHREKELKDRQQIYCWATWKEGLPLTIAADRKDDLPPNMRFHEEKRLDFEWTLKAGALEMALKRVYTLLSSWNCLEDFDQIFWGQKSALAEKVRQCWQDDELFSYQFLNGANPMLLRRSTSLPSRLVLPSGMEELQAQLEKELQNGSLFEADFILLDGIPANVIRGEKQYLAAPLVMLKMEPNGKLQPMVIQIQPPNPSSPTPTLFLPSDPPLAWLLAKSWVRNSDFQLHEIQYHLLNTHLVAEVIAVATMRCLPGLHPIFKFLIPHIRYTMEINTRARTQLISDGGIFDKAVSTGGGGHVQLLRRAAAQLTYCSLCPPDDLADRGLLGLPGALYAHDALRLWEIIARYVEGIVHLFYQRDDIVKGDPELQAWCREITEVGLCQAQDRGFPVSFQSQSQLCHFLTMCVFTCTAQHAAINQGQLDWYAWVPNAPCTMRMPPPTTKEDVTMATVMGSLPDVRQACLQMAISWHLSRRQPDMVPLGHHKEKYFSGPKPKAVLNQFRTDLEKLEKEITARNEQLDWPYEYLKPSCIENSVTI
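Purified human 12hLO at 150 nM in 25 mM Hepes, 0.01% Triton X-100, pH 7.0, preincubated 15 min at room temperature with compound. Reaction started with 40 uM arachidonic acid, 30 min at room temperature. Hydroperoxide measured by Fe-xylenol orange, 573/405 nm absorbance ratio.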
PLK1 PBD inh: qHTS for Inhibitors of PLK1-PDB (polo-like kinase 1 - polo-box domain): Primary Screen | Serine/threonine-protein kinase PLK1 (Homo sapiens), P53350 | Plk1 PBD binding of FITC phosphopeptide, fluorescence polarization | Potency, µM, most hits filed as inhibitors | actives 2.8% (n = 360,000); also: series mostly up to about 57 µM; nearly all actives have a fitted effect of over 65% in size
Of the large screens only hits and unclear results are named; the others gave an inactive call. Hits are enriched below; roughly 4.2% of the tested compounds scored in any of these assays. Calls follow the shape of the dose curve; as a rule, active = well fitted curve in the direction sought with a large enough effect; inconclusive = small, poorly fitted or top-dose-only effect, or another doubt; inactive = no such curve, though single readings can be large; an effect the other way counts as inactive or inconclusive.

Brc1ccc(C2=CSC3=NCCN23)cc1	PLK1 PBD inh inconclusive
Cc1cc2cc(C(c3nnnn3C3CCCC3)N(Cc3cccnc3)Cc3ccco3)c(=O)[nH]c2cc1C (stereo not given)	Sfp inh 56µM
O=C(C1CCCN(Cc2cccc3ccccc23)C1)N1CCc2ccccc2C1 (stereo not given)	12-LOX inh 0.63µM (no result: Sfp inh, VDR inh, PLK1 PBD inh)
C=CCSc1nc2[nH]ncc2c(=O)[nH]1	PLK1 PBD inh 30µM
Cc1ccc(C(=O)N(CCCN(C)C)c2nc3ccc(Cl)cc3s2)cc1C	Sfp inh 56µM, 12-LOX inh inconclusive
C#CCOCCOCCOCCNc1nc(N2CCOCC2)nc(N2CCN(C(=O)[C@H]([C@@H](C)CC)n3cc(CCCCN)nn3)CC2)n1	none
CC(=O)C(=Cc1ccc(-c2ccccc2)cc1)C(=O)c1ccccc1	none (no result: Sfp inh, VDR inh)
COc1ccc(-c2ccc(OC)c([C@H]3[C@@H]4C=CCC[C@@]4(C)C(=O)N3Cc3ccccc3)c2)cc1OC	Sfp inh inconclusive, 12-LOX inh inconclusive
Cc1nnc(SCC(=O)NC(C)(C)C)n1NCc1ccc(Cl)cc1	none
Cc1ccc(Nc2nnns2)cc1C	Sfp inh 22µM, VDR inh 45µM, 12-LOX inh inconclusive, PLK1 PBD inh 27µM
Cc1ccc(-c2onc3ccc(-c4cc(C(=O)O)c5cc(Br)ccc5n4)cc23)cc1	12-LOX inh 7.9µM (no result: Sfp inh, VDR inh, PLK1 PBD inh)
Fc1ccc(-c2csc3ncnc(Cl)c23)cc1	VDR inh inconclusive, PLK1 PBD inh 21µM
COC(=O)c1sccc1NC(=O)C1CC=CCC1C(=O)O (stereo not given)	none
Cc1ccc(-n2nc(C)c3c2NC2=C(C(=O)CC(C)(C)C2)C3c2ccccc2OCC(=O)O)cc1 (stereo not given)	PLK1 PBD inh 27µM
Cc1cccc(NC(=S)NCCC(c2ccccc2)c2ccccc2)c1	VDR inh inconclusive, 12-LOX inh 35µM, PLK1 PBD inh inconclusive
S=c1[nH]cnc2scc(-c3ccc(Cl)cc3)c12	VDR inh inconclusive, PLK1 PBD inh 8.4µM
CN(C)c1nc2c(c(=O)[nH]1)CCN(Cc1ccccc1F)CC2	none (no result: Sfp inh, VDR inh, PLK1 PBD inh)
Cc1ccc2c(c1)/C(=N/OC(=O)c1ccc(F)cc1)CCS2	none
CC(/C=N/n1c(-c2cccnc2)n[nH]c1=S)=C\c1ccccc1	Sfp inh inconclusive
O=C(CSc1ccccc1)NCc1ccccc1	none
Cc1ccc(Cl)c(OCC(=O)c2ccc3c(c2)N(CCCC(=O)NC2CC2)C(=O)CO3)c1	none (no result: Sfp inh, VDR inh, PLK1 PBD inh)
COc1ccc(-c2ccc3c(c2)C(=O)N2CC[C@H](NC(=O)C4CCNCC4)C[C@H]2C(=O)N3)c(OC)c1	none (no result: Sfp inh, VDR inh, PLK1 PBD inh)
Cc1cc(=O)[nH]c(SCC(=O)NC(c2ccccc2)c2ccccc2)n1	none
CCN(Cc1ccccc1)S(=O)(=O)c1ccc(C(=O)Nc2nnc(C)o2)cc1	none
COc1ccc(C(=S)N2CCN(c3ccccc3C)CC2)cc1	Sfp inh inconclusive, PLK1 PBD inh 21µM
CCC(=O)N1CCc2cc(Br)cc(S(=O)(=O)N3CCCC(C(=O)NCc4ccc(F)cc4)C3)c21 (stereo not given)	none (no result: Sfp inh, PLK1 PBD inh)
COc1cccc(CNC(=O)c2cc(COc3c(F)cccc3F)on2)c1	none
COc1cc(C(=O)OCC2CC(c3ccccc3)=NO2)cc(OC)c1OC (stereo not given)	none
c1ccc(CN2CCC(Nc3nc(-c4cccs4)nc4ccccc34)CC2)cc1	Sfp inh 79µM, 12-LOX inh inconclusive
CCc1ccccc1N(CC(=O)NCc1ccccc1)C(=O)CCC(=O)Nc1ccccn1	none
CCC(NC(=O)c1n[nH]c(=O)c2ccccc12)c1ccc(Br)cc1 (stereo not given)	none (no result: Sfp inh, VDR inh, PLK1 PBD inh)
COc1ccc2[nH]cc(CCNc3ncncc3-c3ccccc3CN(C)C)c2c1	none (no result: PLK1 PBD inh)
CCCCOC(=O)C(C)Nc1n[nH]c(=S)[nH]c1=O (stereo not given)	Sfp inh 50µM, 12-LOX inh inconclusive, PLK1 PBD inh 27µM
Oc1ccc(N2CCN(C(=S)NCCc3ccccc3)CC2)cc1	Sfp inh 11.2µM, 12-LOX inh inconclusive
CCn1cc(C(=O)N2CC(C)CC(C)C2)c(=O)c2cc(S(=O)(=O)N(C)C)ccc21 (stereo not given)	PLK1 PBD inh 21µM
S=C(NC(=NC=C(Cl)Cl)c1ccc(Cl)cc1)Nc1ccc(Cl)cc1	12-LOX inh 20µM (no result: Sfp inh, VDR inh, PLK1 PBD inh)
Cc1ccc(S(=O)(=O)Nc2ccc3nc(C)sc3c2)c(C)c1	12-LOX inh inconclusive (no result: Sfp inh)
Cn1ccc(C(=O)Nc2sc3c(c2C(N)=O)CCCCC3)n1	Sfp inh 32µM, PLK1 PBD inh inconclusive
CCOC(=O)Cc1csc(N/N=C/c2cccc([N+](=O)[O-])c2)n1	none
CSc1ncnc2[nH]ncc12	none (no result: Sfp inh)
Cc1ccc(NC2SC(=O)N(Cc3cccc(C(=O)O)c3)C2=O)cc1 (stereo not given)	PLK1 PBD inh 21µM
O=C(NCCCO)c1ccc2c(c1)C1(CCN(CC3CC3)C1)CN2Cc1ccccc1 (stereo not given)	none (no result: Sfp inh, VDR inh, PLK1 PBD inh)
CC(C)NCc1cccc([N+](=O)[O-])c1	Sfp inh inconclusive, VDR inh inconclusive
COCCOc1cc(C)c2c(c1C)C[C@H](C(C)C(=O)N1CCC(O)CC1)CC2 (stereo not given in full)	none (no result: Sfp inh, VDR inh, PLK1 PBD inh)
CC(C)NCc1ccco1	none (no result: Sfp inh, VDR inh, PLK1 PBD inh)
COC(C(=O)N/N=C(\C)c1ccc(C)cc1)c1ccccc1 (stereo not given)	none
Cc1ccn2cc(CCNC(=O)CC(C)(C)C)nc2c1	none
CCN(Cc1ccncc1)C(=O)c1cc(COc2c(F)cccc2F)on1	VDR inh inconclusive, PLK1 PBD inh 29.9µM
CN(Cc1cccc2ccccc12)C(=O)c1cc(COc2c(F)cccc2F)on1	none
CC1C(=O)NN=C1C(=O)N/N=C\C(Br)=C\c1ccccc1 (stereo not given)	Sfp inh 50µM
C/C(=N\Nc1ccc(C(=O)O)cc1)c1ccc(Cl)s1	Sfp inh 10µM
C=CCSc1nc2c(c(=O)[nH]c(=O)n2C)n1C(C)C	Sfp inh inconclusive, 12-LOX inh inconclusive, PLK1 PBD inh 27µM
O=C(c1csc(Cc2ccccc2)n1)N1CCC2(CCNCC2)CC1	none (no result: Sfp inh, VDR inh, PLK1 PBD inh)
NC(=O)C1CCN(C(=O)CSc2nc(O)cc(=O)[nH]2)CC1	none
COc1ccc(-c2cn3c(C)c(C(=O)Nc4ccncc4)sc3n2)cc1	Sfp inh 45µM
O=S(=O)(c1ccccc1)N(F)S(=O)(=O)c1ccccc1	12-LOX inh inconclusive, PLK1 PBD inh 27µM (no result: Sfp inh)
CC(=O)N(CCCN1CCOCC1)Cc1ccncc1	PLK1 PBD inh 30µM
N#C/C(=C\c1ccc(C#N)cc1)C(=O)c1ccccc1	Sfp inh 50µM, VDR inh 79µM, 12-LOX inh inconclusive, PLK1 PBD inh 4.7µM
COc1ccc(C2COc3cc(O)ccc3C2)c(OC)c1O (stereo not given)	12-LOX inh 35µM (no result: Sfp inh)
COc1cc(-c2onc3ccc(Br)cc23)cc(OC)c1OC	Sfp inh 50µM
